According to PubChem BioAssay (NCATS):
Records with an inconclusive call do not appear. Where a call stands in place of a potency, no number is given. The source made the active and inactive calls. Unless noted, calls come from the whole dose curve; as a rule, active = well fitted curve in the direction sought with a large enough effect; inconclusive = small, poorly fitted or top-dose-only effect, or another doubt; inactive = no such curve, though single readings can be large; an effect the other way counts as inactive or inconclusive.

What was measured:
[1] = Primary qHTS for inhibitors of nuclear receptor binding SET domain protein 2 (NSD2) in an isogenic RCH-ACV NSD2 p.E1099K mutant (9B) (AID 1645876); note: nearly all actives have a fitted effect of over 70% in size; note: potency is the fitted concentration of half-maximal effect
[2] = Primary qHTS for inhibitors of nuclear receptor binding SET domain protein 2 (NSD2) in an RCH-ACV wild type WT cells (2C) (AID 1645877); note: potency is the fitted concentration of half-maximal effect; nearly all actives have a fitted effect of over 70% in size
[3] = molecular target: Glutathione peroxidase 1 (Homo sapiens) (UniProt P07203); assay: Primary qHTS Assay for Inhibitors of Recombinant Selenoprotein Glutathione Peroxidase 1 (GPX1) (AID 1845191); note: nearly all actives have a fitted effect of over 65% in size
Chain of Glutathione peroxidase 1 (Homo sapiens) (P07203 whole entry, looked up): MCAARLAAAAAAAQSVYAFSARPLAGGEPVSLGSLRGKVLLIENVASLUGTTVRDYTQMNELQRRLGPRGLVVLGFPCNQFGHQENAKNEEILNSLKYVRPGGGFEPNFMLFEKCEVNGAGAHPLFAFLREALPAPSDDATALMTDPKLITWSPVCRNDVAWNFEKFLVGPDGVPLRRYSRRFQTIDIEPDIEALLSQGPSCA
Outline: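 NADPH consumption tracked by fluorescence at 340/450 nm between t=0 and t=15 min, room temperature. Final mix: 10 nM GPX1, 100 nM glutathione reductase, 1 mM GSH, 0.5 mM NADPH, 0.5 mM cumene hydroperoxide, 0.01% BSA; 30 min compound–enzyme preincubation.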

[4] = qHTS drug screen for cell cycle checkpoint inhibitors in PARPi-resistant BRCA-mutant ovarian cancer cell lines. (AID 1963452; calls by dose curve); settings: PEO1/OlaR viability, CellTiter-Glo luminescence, 96 h, stronger effect = lower value
Outline: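 PEO1, PEO4 and PEO1/OlaR ovarian cancer cells, 600 per well, exposed 96 h at 37C to a dilution series. Viability read by CellTiter-Glo luminescence, normalized to DMSO and empty wells; activity summarized as Z-AUC.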

[5] = molecular target: Phospholipid hydroperoxide glutathione peroxidase GPX4 (Homo sapiens) (UniProt P36969); assay: Primary qHTS Assay for Inhibitors of Recombinant Selenoprotein Glutathione Peroxidase 4 (GPX4) (AID 1845192); note: nearly all actives have a fitted effect of over 65% in size
Chain of Phospholipid hydroperoxide glutathione peroxidase GPX4 (Homo sapiens) (P36969 whole entry, looked up): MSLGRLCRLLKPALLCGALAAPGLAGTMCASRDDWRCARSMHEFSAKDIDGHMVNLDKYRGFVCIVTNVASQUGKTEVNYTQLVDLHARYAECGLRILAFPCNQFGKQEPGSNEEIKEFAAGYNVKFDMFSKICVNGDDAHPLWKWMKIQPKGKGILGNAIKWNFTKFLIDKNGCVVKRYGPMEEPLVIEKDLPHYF
Outline: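 NADPH consumption followed by fluorescence at 340/450 nm, t=0 and after 15 min at room temperature. Reaction started with cumene hydroperoxide (0.5 mM final) after 30 min compound–GPX4 preincubation; final 200 nM GPX4, 100 nM GR, 1 mM GSH, 0.5 mM NADPH.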

[6] = Cell Viability - BJ (AID 421; calls by dose curve;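 note: potency is the fitted concentration of half-maximal effect; cells exposed to compound for 40 hours at 37 °C before readout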); settings: BJ fibroblast viability, qHTS
Outline: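 Cytotoxicity as drop in intracellular ATP (CellTiter-Glo, 20 min RT) after 40 hr compound exposure of BJ fibroblasts at 37 °C. Titrations scaled between DMSO and 100 uM tamoxifen, Hill-fitted for AC50.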

[7] = Cell Viability - Jurkat (AID 426;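 active = dose-dependent loss of cell ATP signal giving a full or clear fitted curve, ranked by lower potency value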; note: potency is the fitted concentration of half-maximal effect); settings: qHTS
Outline: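 Cells of the human T-cell leukemia line Jurkat (E6-1) are seeded at 5000 per well, treated with compound across a concentration range for 40 hours at 37 °C, then lysed with CellTiter-Glo; luminescence reports ATP.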

[8] = Cell Viability - Hek293 (AID 427;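 active = compounds whose dose-response curve shows a full or clear partial loss of cell viability, called from curve shape rather than a numeric limit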;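 note: potency is the fitted concentration of half-maximal effect; cells exposed to compound for 40 hours at 37 °C before reading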); settings: qHTS
Outline: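 Luminescent ATP content (CellTiter-Glo, 20 min at room temperature) was measured after a 40 hr, 37 °C compound exposure of HEK293 cells. AC50 values came from Hill-equation fits of qHTS concentration-response data normalized to DMSO and 100 uM tamoxifen.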

[9] = Cell Viability - HepG2 (AID 433; calls by dose curve;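 note: potency is the fitted concentration of half-maximal effect; potency for ATP loss meaning cytotoxicity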); settings: qHTS
Outline: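 HepG2 cells, 1500 per well, treated 40 hr at 37 °C in complete medium; viability from intracellular ATP by CellTiter-Glo luminescence. Normalized to DMSO and 100 uM tamoxifen; AC50 from Hill fit of qHTS concentration-response.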

[10] = Cell Viability - MRC5 (AID 434; calls by dose curve;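 note: potency is the fitted concentration of half-maximal effect; potency reflects cytotoxicity seen as loss of intracellular ATP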); settings: MRC5 lung fibroblast viability, qHTS
Outline: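 AC50 values come from Hill-equation fits of intracellular ATP loss, measured by CellTiter-Glo luminescence. Normal lung fibroblasts (MRC5) had 40 hr compound treatment at 37 C, normalized between DMSO and 100 uM tamoxifen.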

[11] = Cell Viability - SK-N-SH (AID 435; calls by dose curve;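 note: potency is the fitted concentration of half-maximal effect; compound exposure lasted 40 h at 37 °C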); settings: SK-N-SH neuroblastoma cell viability qHTS
Outline: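 SK-N-SH neuroblastoma cells (1500/well) treated 40 h at 37 °C in complete medium; viability read as cellular ATP by CellTiter-Glo luminescence. Normalized to DMSO and 100 uM tamoxifen; AC50 from Hill fits of qHTS concentration-response.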

[12] = Cell Viability - N2a (AID 540); note: nearly all actives have a fitted effect of over 45% in size
Outline: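 Cytotoxicity was scored as loss of cellular ATP in N2a cells, a mouse neuroblastoma line. Compounds are applied in a qHTS concentration series for 40 hr at 37 °C.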

[13] = Cell Viability - SH-SY5Y (AID 544); settings: SH-SY5Y neuroblastoma cell viability; at 92.2 µM (top of the series); note: nearly all actives have a fitted effect of over 55% in size
Outline: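 Cells were plated at 1500 per well and allowed 5 hr at 37 °C. Compounds were added across a concentration range and incubated 40 hr at 37 °C. CellTiter-Glo was added for 20 min at room temperature before luminescence reading.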

[14] = Cell Viability - Renal Proximal Tubule (AID 545); note: nearly all actives have a fitted effect of over 40% in size
Outline: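 Rat renal proximal tubule primary cells, 1000/well, exposed to compounds for 40 hr at 37 °C in complete medium; cellular ATP read by CellTiter-Glo luminescence. AC50 from concentration-response fitted with standard Hill equation.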

[15] = Cell Viability - Mesenchymal (AID 546);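 note: cells exposed to compound for 40 hours before reading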
Outline: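 CellTiter-Glo luminescence (intracellular ATP, 20 min room temperature) after 40 hr compound exposure at 37 °C of 1000 glomerulus-derived human kidney mesenchymal cells/well; AC50 values obtained by fitting qHTS concentration-response data to the Hill equation.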

[16] = Cellular Toxicity (caspase-3) HepG2 (AID 654);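 note: cells exposed to compound for 16 hours before reading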
Outline: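 Caspase 3/7 activation in HepG2 is measured as rising luminescence after a 16 hr treatment at 37 °C. Values are scaled between DMSO basal and 100 uM tamoxifen, and AC50 is fitted with the Hill equation.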

[17] = Cellular Toxicity (caspase-3) Jurkat (AID 655);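 note: cells exposed to compound for 16 h at 37 °C before reading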
Outline: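 Jurkat cells (5000/well) in complete medium exposed 16 h at 37 C; caspase-3/7 activity read by Caspase-Glo luminescence after 20 min at room temperature. Normalized to DMSO and 100 uM tamoxifen; AC50 from Hill fits.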

[18] = Cellular Toxicity (caspase-3) HUV-EC-C (AID 656)
Outline: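 HUV-EC-C cells (1000/well) in complete medium, compound-treated 16 h at 37 °C; caspase-3/7 activity read by Caspase-Glo 3/7 luminescence. Normalized to DMSO (basal) and 100 uM tamoxifen (100%); AC50 from Hill-equation concentration-response fits.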

[19] = Cellular Toxicity (caspase-3) SHSY5Y (AID 657)
Outline: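 SH-SY5Y human neuroblastoma cells, 1500/well, exposed to compound for 16 hours at 37 °C in complete medium. Caspase-3/7 activity read by Caspase-Glo luminescence after 1 hr at room temperature, normalized to DMSO and 10 uM staurosporine; AC50 from Hill fit.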

[20] = Cellular Toxicity (caspase-3) BJ (AID 658)
Outline: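 Caspase-Glo 3/7 luminescence, read 1 hr after reagent at room temperature, in normal BJ fibroblasts exposed 16 hours at 37 °C. AC50 values from Hill-equation concentration-response, scaled between DMSO basal and 10 uM staurosporine as 100%.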

[21] = Cellular Toxicity (caspase-3) MRC-5 (AID 659)
Outline: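 Luminescent Caspase-Glo 3/7 read-out (1 h, room temperature) after a 16 h, 37 °C compound exposure of MRC-5 lung fibroblasts at 1500 cells/well. Concentration-response AC50 from Hill equation; 0% DMSO, 100% 10 uM staurosporine.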

[22] = Cellular Toxicity (caspase-3) Mesangial (AID 660);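 note: cells exposed to compound for 16 h before the caspase read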
Outline: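 Seed cells derived from normal human renal glomeruli, incubate 5 h, add compounds across concentrations and incubate 16 h at 37 °C. Caspase 3/7 activation is then quantified by luciferase light, with AC50 derived by Hill modeling.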

[23] = Cellular Toxicity (caspase-3) SK-N-SH (AID 661)
Outline: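 Cells were seeded and incubated 5 hr at 37 °C, dosed with compound over a concentration range for 16 hr, then given Caspase-Glo 3/7 reagent for 1 hr at room temperature before luminescence reading.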

[24] = Cellular Toxicity (caspase-3) H-4-II-E (AID 663);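 note: cells exposed to compound for 16 hr before readout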
Outline: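 Caspase 3/7 activation measured by luminescent aminoluciferin substrate cleavage after 16 hr compound treatment of H-4-II-E cells in complete medium. Increase normalized between DMSO (basal) and 100 uM tamoxifen (100%); Hill-equation AC50 from concentration-response.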

[25] = Cellular Toxicity (caspase-3) Hek293 (AID 664);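 note: cells exposed to compound for 16 h at 37 °C before readout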
Outline: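 qHTS, HEK293 (human embryonic kidney), 16 h cpd exposure in complete medium. Caspase-3/7 activation = luminescence increase; normalized to DMSO/100 uM tamoxifen; Hill-fit AC50.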

[26] = Cellular Toxicity (caspase-3) N2a (AID 665);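 note: compound exposure lasted 16 h at 37 °C before readout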
Outline: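 Caspase-3/7 activation, measured as increased luminescence from aminoluciferin release, is quantified in mouse N2a cells exposed to compounds for 16 h. Values are normalized to DMSO and 10 uM staurosporine, with AC50 derived by Hill modelling.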

[27] = Cellular Toxicity (caspase-3) NIH 3T3 (AID 666)
Outline: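 Cells were plated at 1000 per well and incubated 5 hr at 37°C, then compound was added for 16 hr. Caspase-Glo 3/7 reagent followed for 20 min at room temperature before luminescence was read.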

[28] = Cellular Toxicity (caspase-3) Renal Proximal Tubule (AID 667);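 note: cells exposed to compound for 16 hours at 37 °C before detection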
Outline: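 Freshly isolated primary rat kidney proximal tubule cells, 1000/well, treated 16 hr at 37 °C, then Caspase-Glo 3/7 luminescence after 1 hr. Normalized to DMSO and 10 uM staurosporine; AC50 from Hill fit.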

[29] = MultiTox-Fluor Cytotoxicity Assay - LYMP1-001 - Dead Cells (AID 946)
Outline: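 Cytotoxicity as increased dead-cell protease fluorescence (bis-AAF-R110, 485/520 nm), read 60 min after MultiTox-Fluor reagent. Human lymphoblastoid line exposed 16 h; Hill-fitted AC50, with DMSO as 0% and 15 uM tetraoctylammonium bromide as 100%.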

[30] = MultiTox-Fluor Cytotoxicity Assay - LYMP1-001 - Live Cells (AID 947)
[31] = Cell Viability - LYMP1-002 - Assay at 16 hr (AID 948)
Outline: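 LYMP1-002 human lymphoblastoid cells, 2500/well, were treated with compounds for 16 hr at 37 C in complete medium. Viability was read as intracellular ATP by CellTiter-Glo luminescence, and AC50 was derived from a Hill fit to concentration-response data.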

[32] = MultiTox-Fluor Cytotoxicity Assay - LYMP1-002 - Live Cells (AID 955)
Outline: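 Cells were seeded at 2500 per well and incubated 5 hr. Compounds were then added for 16 hr at 37 C, followed by MultiTox-Fluor reagent for 60 min at room temperature and fluorescence reading of viable-cell protease signal.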

[33] = MultiTox-Fluor Cytotoxicity Assay - LYMP1-002 - Dead Cells (AID 960); note: nearly all actives have a fitted effect of over 60% in size
Outline: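 Cells were plated, rested 5 hr, then treated with compound dilution series for 16 hr at 37 C. After adding substrate reagent and 60 min at room temperature, dead-cell protease fluorescence gave concentration-response curves fitted by the Hill equation.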

[34] = MultiTox-Fluor Cytotoxicity Assay - LYMP1-003 - Dead Cells (AID 961); note: nearly all actives have a fitted effect of over 70% in size
Outline: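 Dead-cell protease release, detected as bis-AAF-R110 fluorescence at 485/520 nm, was measured in LYMP1-003 cells after 16 h compound treatment at 37 C. AC50 values came from Hill-modeled qHTS curves normalized to DMSO (0%) and 15 uM tetraoctylammonium bromide (100%).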

[35] = MultiTox-Fluor Cytotoxicity Assay - LYMP1-003 - Live Cells (AID 962);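 note: cytotoxic hits lower the live-cell protease signal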
Outline: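 Acute cytotoxicity is scored as a drop in live-cell protease activity in human lymphoblastoid LYMP1-003 cells after 16 hr compound exposure at 37 C. AC50 values come from Hill-equation modelling of concentration-response data.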

[36] = measured here: PEO1 parental Z-AUC

Structure (SMILES): Cc1ncc(NC(=O)c2cccc(C(F)(F)F)c2)cc1-c1cnc(OC2CCOCC2)c(N2CCOCC2)c1
- Potency [1]: 18.6 µM (active)
- Potency [2]: 16.6 µM (active)
- Potency [3]: inactive
- Z-AUC [4]: -1.52 (inactive)
- Z-AUC [4, 36]: -1.38
- Z-AUC ([4]; measured here: PEO4 Z-AUC): -1.33

Structure (SMILES): COc1cc(OC)cc(N2CCN(C(=O)Nc3nc4cc(F)ccc4nc3OC)CC2)c1
- Potency [1]: 20.9 µM (active)
- Potency [2]: 26.3 µM (active)
- Potency [3]: inactive
- Potency [5]: inactive
- Z-AUC [4]: -0.785 (inactive)
- Z-AUC [4, 36]: -0.317
- Z-AUC ([4]; measured here: PEO4 Z-AUC): 0.136

Structure (SMILES): COc1ccc(S(=O)(=O)Nc2cc(-c3csc(C#N)c3)ccc2C)cc1
- Potency [1]: 0.105 µM (active)
- Potency [2]: 0.118 µM (active)
- Potency [3]: inactive
- Z-AUC [4]: -0.571 (inactive)
- Z-AUC [4, 36]: -1.63
- Z-AUC ([4]; measured here: PEO4 Z-AUC): -1.47

Structure (SMILES): CCCCCc1ccc(/C=C/[C@H](O)[C@@H](CO)NC)cc1
- Potency [1]: 23.1 µM (active)
- Potency [3]: inactive

Structure (SMILES): CCc1ccc2nc(Nc3cc(Cc4ccccc4)nc(NC4CCC(O)CC4)n3)sc2c1 (stereo not given)
- Potency [2]: 23.5 µM (active)
- Potency [3]: inactive
- Z-AUC [4]: -0.86 (inactive)
- Z-AUC [4, 36]: -0.737
- Z-AUC ([4]; measured here: PEO4 Z-AUC): -0.703

Structure (SMILES): COc1ccccc1-c1nc(SCC(=O)Nc2ccc(C)c(C)c2)n[nH]1
- Potency [1]: inactive
- Potency [3]: inactive

Structure (SMILES): CCn1c(-c2nonc2N)nc2cncc(C(=O)N3CC[C@H](N)C3)c21
- Potency [1]: 10.3 µM (active)
- Potency [3]: inactive

Structure (SMILES): CO[C@H]1/C=C/O[C@@]2(C)Oc3c(C)c(O)c4c(O)c(c(/C=N/N5CCN(C)CC5)c(O)c4c3C2=O)NC(=O)/C(C)=C\C=C\[C@H](C)[C@H](O)[C@@H](C)[C@@H](O)[C@@H](C)[C@H](OC(C)=O)[C@@H]1C
- Potency [6]: > 92 µM (inactive)
- Potency [7]: > 92 µM (inactive)
- Potency [8]: > 92 µM (inactive)
- Potency [9]: > 92 µM (inactive)
- Potency [10]: > 92 µM (inactive)
- Potency [11]: > 92 µM (inactive)
- outcome [12]: inactive
- viability change, negative = cytotoxic [13]: -92.1% (active)
- outcome [14]: inactive
- outcome [15]: inactive
- outcome [16]: inactive
- outcome [17]: inactive
- outcome [18]: inactive
- outcome [19]: inactive
- outcome [20]: inactive
- outcome [21]: inactive
- outcome [22]: inactive
- outcome [23]: inactive
- outcome [24]: inactive
- outcome [25]: inactive
- outcome [26]: inactive
- outcome [27]: inactive
- outcome [28]: inactive
- outcome [29]: inactive
- outcome [30]: inactive
- outcome [31]: inactive
- outcome [32]: inactive
- outcome [33]: inactive
- outcome [34]: inactive
- outcome [35]: inactive
